Results reported in PubChem BioAssay AID1159580 (chemical genetic matrix, 2015).
Among all 5,500 compounds or so, about 2,000 (36%) were called active. Not shown: some 18% with an inconclusive outcome. Some of the results follow. Values without a mark were called inactive. Cut-off read from the data, not from the text of the source: active = normalized growth mostly below about 0.91 (no sharp cut-off); inconclusive = no clear call, values can overlap the other calls; inactive = mostly above about 0.92.

Assay: chemical genetic growth profiling, strain panel (AID 1159580);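 note: tested at 20 µM; growth read once vehicle control cultures reached saturation at 30 °C; 1 = growth at the plate median or of vehicle wells; lower values mean less growth of the strain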
Details: growth OD

For `C=C1C(C)C2C(Cc3ccccc3)NC(=O)C23OC(=O)/C=C/C(=O)CCCC(C)C/C=C/C3C1O` (stereo unspecified), which normalized growth (S. cerevisiae deletion strains, locus YAL013W, strain DEP1, hits give low values) is on record?
Its normalized growth is 0.981.

What about the normalized growth (S. cerevisiae deletion strains, locus YBR021W, strain FUR4, hits give low values) of the same compound?
Its normalized growth is 0.956.

And the normalized growth (S. cerevisiae deletion strains, locus YBR229C, strain ROT2, hits give low values)?
Its normalized growth is 1.01.

And the normalized growth (S. cerevisiae deletion strains, locus YCL029C, strain bik1, hits give low values)?
The normalized growth was 1.01.

And the normalized growth (S. cerevisiae deletion strains, locus YDL035C, strain GPR1, hits give low values)?
The normalized growth was 0.952.

What about the normalized growth (S. cerevisiae deletion strains, locus YDL074C, strain BRE1, hits give low values) of the same compound?
The normalized growth was 0.987.

And the normalized growth (S. cerevisiae deletion strains, locus YDL101C, strain DUN1, hits give low values)?
Its normalized growth is 1.01.

And the normalized growth (S. cerevisiae deletion strains, locus YDL134C, strain PPH21, hits give low values)?
The normalized growth was 0.984.

And the normalized growth (S. cerevisiae deletion strains, locus YDL185W, strain tfp1, hits give low values)?
The normalized growth was 1.02.

And the normalized growth (S. cerevisiae deletion strains, locus YDL192W, strain arf1, hits give low values)?
The normalized growth was 0.994.

What about the normalized growth (S. cerevisiae deletion strains, locus YDR101C, strain arx1, hits give low values) of the same compound?
The normalized growth was 1.

What about the normalized growth (S. cerevisiae deletion strains, locus YDR150W, strain NUM1, hits give low values) of the same compound?
Its normalized growth is 0.985.

And the normalized growth (S. cerevisiae deletion strains, locus YDR162C, strain NBP2, hits give low values)?
Its normalized growth is 0.912.

What about the normalized growth (S. cerevisiae deletion strains, locus YDR318W, strain mcm21, hits give low values) of the same compound?
Its normalized growth is 0.958.

What about the normalized growth (S. cerevisiae deletion strains, locus YDR388W, hits give low values) of the same compound?
The normalized growth was 0.908 (active).

What about the normalized growth (S. cerevisiae deletion strains, locus YDR502C, strain sam2, hits give low values) of the same compound?
Its normalized growth is 0.998.

And the normalized growth (S. cerevisiae deletion strains, locus YEL061C, strain CIN8, hits give low values)?
Its normalized growth is 1.01.

What about the normalized growth (S. cerevisiae deletion strains, locus YER110C, hits give low values) of the same compound?
The normalized growth was 1.01.

What about the normalized growth (S. cerevisiae deletion strains, locus YER155C, strain BEM2, hits give low values) of the same compound?
The normalized growth was 0.995.

What about the normalized growth (S. cerevisiae deletion strains, locus YER167W, strain BCK2, hits give low values) of the same compound?
Its normalized growth is 0.974.

What about the normalized growth (S. cerevisiae deletion strains, locus YGL078C, strain dbp3, hits give low values) of the same compound?
Its normalized growth is 0.99.

What about the normalized growth (S. cerevisiae deletion strains, locus YGL086W, strain mad1, hits give low values) of the same compound?
Its normalized growth is 0.998.

And the normalized growth (S. cerevisiae deletion strains, locus YGL248W, strain PDE1, hits give low values)?
Its normalized growth is 0.973.

What about the normalized growth (S. cerevisiae deletion strains, locus YGR078C, strain PAC10, hits give low values) of the same compound?
The normalized growth was 0.864.

And the normalized growth (S. cerevisiae deletion strains, locus YGR135W, strain pre9, hits give low values)?
The normalized growth was 0.99.

What about the normalized growth (S. cerevisiae deletion strains, locus YGR229C, strain SMI1, hits give low values) of the same compound?
The normalized growth was 0.609 (active).

What about the normalized growth (S. cerevisiae deletion strains, locus YGR252W, strain gcn5, hits give low values) of the same compound?
Its normalized growth is 0.966.

And the normalized growth (S. cerevisiae deletion strains, locus YHR030C, strain SLT2, hits give low values)?
Its normalized growth is 0.652 (active).

And the normalized growth (S. cerevisiae deletion strains, locus YHR079C, strain IRE1 (second series), hits give low values)?
The normalized growth was 1.01.

What about the normalized growth (S. cerevisiae deletion strains, locus YHR094C, strain hxt1, hits give low values) of the same compound?
The normalized growth was 1.

And the normalized growth (S. cerevisiae deletion strains, locus YHR129C, strain ARP1, hits give low values)?
Its normalized growth is 0.972.

And the normalized growth (S. cerevisiae deletion strains, locus YHR200W, strain rpn10, hits give low values)?
The normalized growth was 1.01.

What about the normalized growth (S. cerevisiae deletion strains, locus YIL066C, strain RNR3, hits give low values) of the same compound?
The normalized growth was 0.988.

And the normalized growth (S. cerevisiae deletion strains, locus YIL073C, strain SPO22, hits give low values)?
The normalized growth was 0.815.

And the normalized growth (S. cerevisiae deletion strains, locus YIL125W, strain kgd1, hits give low values)?
The normalized growth was 0.99.

What about the normalized growth (S. cerevisiae deletion strains, locus YIR030C, strain dcg1, hits give low values) of the same compound?
The normalized growth was 1.01.

And the normalized growth (S. cerevisiae deletion strains, locus YJL095W, strain BCK1, hits give low values)?
The normalized growth was 1.01.

What about the normalized growth (S. cerevisiae deletion strains, locus YJL134W, strain LCB3, hits give low values) of the same compound?
Its normalized growth is 1.

What about the normalized growth (S. cerevisiae deletion strains, locus YJL168C, strain set2, hits give low values) of the same compound?
The normalized growth was 1.01.

And the normalized growth (S. cerevisiae deletion strains, locus YJL187C, strain SWE1 (second series), hits give low values)?
Its normalized growth is 1.01.

What about the normalized growth (S. cerevisiae deletion strains, locus YJR043C, strain POL32, hits give low values) of the same compound?
Its normalized growth is 0.975.

And the normalized growth (S. cerevisiae deletion strains, locus YJR075W, strain HOC1, hits give low values)?
The normalized growth was 1.03.

And the normalized growth (S. cerevisiae deletion strains, locus YKL009W, strain mrt4, hits give low values)?
The normalized growth was 1.02.

What about the normalized growth (S. cerevisiae deletion strains, locus YKL068W, hits give low values) of the same compound?
Its normalized growth is 0.993.

What about the normalized growth (S. cerevisiae deletion strains, locus YKL085W, strain MDH1 (second series), hits give low values) of the same compound?
The normalized growth was 0.977.

And the normalized growth (S. cerevisiae deletion strains, locus YKL085W, strain MDH1, hits give low values)?
The normalized growth was 0.977.

What about the normalized growth (S. cerevisiae deletion strains, locus YKL190W, strain CNB1, hits give low values) of the same compound?
Its normalized growth is 1.

And the normalized growth (S. cerevisiae deletion strains, locus YKR001C, strain vps1, hits give low values)?
The normalized growth was 0.935.

And the normalized growth (S. cerevisiae deletion strains, locus YLR039C, strain RIC1, hits give low values)?
Its normalized growth is 0.893.

And the normalized growth (S. cerevisiae deletion strains, locus YLR058C, strain SHM2, hits give low values)?
The normalized growth was 1.01.

What about the normalized growth (S. cerevisiae deletion strains, locus YLR102C, strain apc9, hits give low values) of the same compound?
Its normalized growth is 1.01.

What about the normalized growth (S. cerevisiae deletion strains, locus YLR262C, strain YPT6, hits give low values) of the same compound?
Its normalized growth is 0.597 (active).

What about the normalized growth (S. cerevisiae deletion strains, locus YLR268W, strain sec22, hits give low values) of the same compound?
Its normalized growth is 1.03.

And the normalized growth (S. cerevisiae deletion strains, locus YLR330W, strain CHS5, hits give low values)?
Its normalized growth is 0.988.

What about the normalized growth (S. cerevisiae deletion strains, locus YLR342W, strain FKS1 (second series), hits give low values) of the same compound?
The normalized growth was 0.805.

And the normalized growth (S. cerevisiae deletion strains, locus YLR371W, strain rom2, hits give low values)?
The normalized growth was 1.02.

What about the normalized growth (S. cerevisiae deletion strains, locus YLR418C, strain cdc73, hits give low values) of the same compound?
The normalized growth was 0.94.

What about the normalized growth (S. cerevisiae deletion strains, locus YML016C, strain PPZ1, hits give low values) of the same compound?
Its normalized growth is 1.

And the normalized growth (S. cerevisiae deletion strains, locus YML032C, strain rad52, hits give low values)?
Its normalized growth is 1.01.

And the normalized growth (S. cerevisiae deletion strains, locus YML124C, strain tub3, hits give low values)?
Its normalized growth is 1.01.

And the normalized growth (S. cerevisiae deletion strains, locus YMR078C, strain ctf18, hits give low values)?
Its normalized growth is 1.01.

What about the normalized growth (S. cerevisiae deletion strains, locus YMR223W, strain ubp8, hits give low values) of the same compound?
Its normalized growth is 0.986.

And the normalized growth (S. cerevisiae deletion strains, locus YMR263W, strain SAP30, hits give low values)?
Its normalized growth is 1.

And the normalized growth (S. cerevisiae deletion strains, locus YMR307W, strain GAS1, hits give low values)?
The normalized growth was 0.586 (active).

What about the normalized growth (S. cerevisiae deletion strains, locus YNL067W, strain RPL9B, hits give low values) of the same compound?
Its normalized growth is 0.975.

What about the normalized growth (S. cerevisiae deletion strains, locus YNL128W, strain TEP1, hits give low values) of the same compound?
The normalized growth was 0.973.

And the normalized growth (S. cerevisiae deletion strains, locus YNL153C, strain GIM3, hits give low values)?
The normalized growth was 0.989.

And the normalized growth (S. cerevisiae deletion strains, locus YNL233W, strain BNI4, hits give low values)?
Its normalized growth is 1.02.

And the normalized growth (S. cerevisiae deletion strains, locus YNL250W, strain rad50, hits give low values)?
The normalized growth was 1.01.

What about the normalized growth (S. cerevisiae deletion strains, locus YNL271C, strain bni1, hits give low values) of the same compound?
Its normalized growth is 0.96.

What about the normalized growth (S. cerevisiae deletion strains, locus YNL298W, strain CLA4, hits give low values) of the same compound?
Its normalized growth is 0.896 (active).

What about the normalized growth (S. cerevisiae deletion strains, locus YNL307C, strain MCK1, hits give low values) of the same compound?
The normalized growth was 0.841 (active).

What about the normalized growth (S. cerevisiae deletion strains, locus YNL322C, strain KRE1, hits give low values) of the same compound?
Its normalized growth is 1.01.

And the normalized growth (S. cerevisiae deletion strains, locus YNR052C, strain pop2, hits give low values)?
Its normalized growth is 1.01.

What about the normalized growth (S. cerevisiae deletion strains, locus YOL006C, strain TOP1, hits give low values) of the same compound?
Its normalized growth is 0.79.

And the normalized growth (S. cerevisiae deletion strains, locus YOL012C, strain htz1)?
Its normalized growth is 0.448.

What about the normalized growth (S. cerevisiae deletion strains, locus YOL147C, strain pex11, hits give low values) of the same compound?
Its normalized growth is 1.

What about the normalized growth (S. cerevisiae deletion strains, locus YOR061W, strain CKA2, hits give low values) of the same compound?
The normalized growth was 0.996.

And the normalized growth (S. cerevisiae deletion strains, locus YOR069W, strain VPS5, hits give low values)?
The normalized growth was 1.

What about the normalized growth (S. cerevisiae deletion strains, locus YOR136W, strain idh2, hits give low values) of the same compound?
Its normalized growth is 0.991.

What about the normalized growth (S. cerevisiae deletion strains, locus YOR144C, strain elg1, hits give low values) of the same compound?
Its normalized growth is 1.

What about the normalized growth (S. cerevisiae deletion strains, locus YOR184W, strain ser1, hits give low values) of the same compound?
The normalized growth was 0.992.

What about the normalized growth (S. cerevisiae deletion strains, locus YOR316C, strain cot1, hits give low values) of the same compound?
The normalized growth was 1.01.

And the normalized growth (S. cerevisiae deletion strains, locus YPL055C, strain LGE1, hits give low values)?
The normalized growth was 0.97.

And the normalized growth (S. cerevisiae deletion strains, locus YPL241C, strain CIN2, hits give low values)?
Its normalized growth is 1.

And the normalized growth (S. cerevisiae deletion strains, locus YPR119W, strain clb2, hits give low values)?
Its normalized growth is 1.

What about the normalized growth (S. cerevisiae deletion strains, locus YPR141C, strain kar3, hits give low values) of the same compound?
Its normalized growth is 1.01.

What about the normalized growth (S. cerevisiae deletion strains, locus YPR163C, strain tif3, hits give low values) of the same compound?
Its normalized growth is 0.884 (active).

What about the normalized growth (S. cerevisiae deletion strains, locus YPR167C, strain met16, hits give low values) of the same compound?
The normalized growth was 1.01.

And the normalized growth (S. cerevisiae deletion strains, strain wtn01, hits give low values)?
The normalized growth was 0.983.

And the normalized growth (S. cerevisiae strains, strain wild type, hits give low values)?
The normalized growth was 0.966.
